Assay results from PubChem BioAssay AID2685 (National Center for Advancing Translational Sciences (NCATS), 2010).
Hit rate of the full screen: of about 320,000 compounds, about 2,100 (0.66%) were called active. Roughly 53% stayed inconclusive and do not appear here. Calls come from the whole dose curve; as a rule, active = well fitted inhibition curve with a large enough effect in the signal ratio, with a control signal flat (not every such curve was filed as active); inconclusive = small, poorly fitted or top-dose-only effect, or effect the other way, or a change in a side signal; inactive = flat fitted curve, though single readings scatter; the % refers to the signal ratio. The entries come from a sample that favours actives as a whole.

experiment: qHTS Assay for Lipid Storage Modulators in Drosophila S3 Cells; conditions: BODIPY lipid droplet fluorescence, 18-24 h, cells fed with added oleic acid; cell number change: measured here: cell count max response; series mostly up to 46.1 µM;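 for cell number change: cells counted by Cell Tracker Red CMTPX staining in the red channel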
Method in brief: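 Drosophila S3 cells loaded with oleic acid (400 uM, as added) and compounds at several concentrations; lipid droplets imaged by 488-nm laser-scanning cytometry, 500–530 nm intensity and object ratio to cell channel. Percent activity normalized to 20 uM Triacsin C.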
Potency is the fitted concentration of half-maximal effect.

Row | SMILES | Potency | cell number change [%]
1 | COc1cccc(C(=O)Nc2ccc3ccccc3c2)c1 | inactive | 24
2 | COc1ccc(CN(C)S(=O)(=O)c2nnc(NC(=O)c3cccc(F)c3)s2)cc1 | inactive | –
3 | CC(C)CC(c1nnnn1C1CCCC1)N1CCN(C(=O)c2ccco2)CC1 (stereo not drawn) | inactive | -2.29
4 | COc1ccc(NC(=O)c2cc(S(=O)(=O)N3CCOCC3)cn2C)cc1Cl | inactive | -8.07
5 | COC(=O)c1ccc(NS(=O)(=O)c2c(C)[nH]c(C)c2C(=O)N2CCCC2)cc1 | inactive | -16.1
6 | COc1ccc(C(c2c(NC(=O)c3ccco3)sc(C)c2C)N2CCOCC2)cc1 (stereo not drawn) | inactive | –
7 | CC(C)c1ccc(NC(=O)C2C3C=CC4(O3)C2C(=O)N(CCCN2CCCCC2)C4C(=O)NC2CCCCC2)cc1 (stereo not drawn) | inactive | 2.7
8 | COC(=O)C1CCN(Cc2cc(=O)oc3cc(C)c(Cl)cc23)CC1 | inactive | 14.6
9 | Cn1c2ccccc2c(=O)c2c(=O)n(-c3ccccc3)c(-c3ccc(C(C)(C)C)cc3)nc21 | inactive | 8.74
10 | COC(=O)[C@H](CCSC)NC(=O)Nc1ccc(C)c(C)c1 | 5.17 µM (active) | -12.2
11 | CC1=C(C(=O)Nc2ccccc2)C(c2cccs2)NC(=O)N1 (stereo not drawn) | inactive | -4.1
12 | NC(=O)c1c(NC(=O)c2ccccc2F)sc2c1CCCC2 | 1.64 µM (active) | -10.7
13 | CCCC(C)c1nnc(NC(=O)C2CCCO2)s1 (stereo not drawn) | inactive | –
14 | COc1ccc(CCN(C)CC(O)COC(c2ccc(F)cc2)c2ccc(F)cc2)cc1OC (stereo not drawn) | inactive | -8.84
15 | C=CCNc1nc(C(=O)OCC(=O)c2ccccc2)cs1 | inactive | 16.2
16 | O=C(CSc1ncnc2scc(-c3ccc(F)cc3)c12)c1ccc2c(c1)OCCO2 | inactive | 7.81
17 | O=C(c1c[nH]c(C(=O)C(Cl)(Cl)Cl)c1)c1ccccc1Cl | 25.9 µM (active) | -14.7
18 | COc1nn(CC(=O)N2N=C(C)CC2(O)C(F)F)cc1[N+](=O)[O-] (stereo not drawn) | inactive | 5.87
19 | O=C(Nc1ccc(S(=O)(=O)Nc2ncccn2)cc1)C1=COCCO1 | inactive | 6.63
20 | CCN(C(=O)CCC(=O)N(CC)c1ccccc1)c1ccccc1 | inactive | -0.108
21 | CCOC(=O)[C@H]1[C@H]2COc3ccccc3[C@@H]2N2C(=O)c3ccc(Cl)cc3NC(=O)[C@@]12C | inactive | -18.8
22 | O=C(NCCN1CCOCC1)c1cccc(S(=O)(=O)N2CCCC2)c1 | inactive | 2.89
23 | COc1cccc(C(=O)NC(=S)Nc2cccnc2)c1 | inactive | -2.34
24 | Nc1oc2ccccc2c(=O)c1-c1ccc2c(c1)OCO2 | inactive | 5.77

Row | SMILES | Potency | cell number change [%]
25 | CC(=O)Nc1ccc(NC(=O)Cn2c(=O)n(-c3ccc(C)cc3)c(=O)c3oc4ccccc4c32)cc1 | inactive | -4.98
26 | CCOC(=O)N1CCN(CC(=O)N2c3ccccc3Sc3ccccc32)CC1 | inactive | -12.6
27 | COc1ccc(/C(C)=N/NC(=O)CNC(=O)/C=C\c2ccco2)cc1 | inactive | 25.3
28 | O=C(NC1CC1)c1cc(-c2ccccn2)nc2ccccc12 | inactive | -1.09
29 | CC(C)(C)c1cc(S(=O)(=O)CCc2ccncc2)cc(C(C)(C)C)c1F | inactive | -5.56
30 | COc1ccc(C(=O)Nc2nnc(SCC(=O)NCc3ccco3)s2)cc1OC | inactive | –
31 | CCOc1ccc(N(CC(=O)NCC2CCCO2)S(=O)(=O)c2ccc(OC)c(OC)c2)cc1 (stereo not drawn) | inactive | 14.4
32 | COc1cc(C(=O)NCc2nnc(SCC(=O)N3CCCCC3)o2)cc(OC)c1OC | 18.4 µM (active) | 4.42
33 | O=CC1=C(N2CCOCC2)/C(=C\c2ccccc2)CC1 | inactive | 1.5
34 | COc1ccc(C2CC(c3ccc(Br)cc3)=NN2C(=O)CSC2=NCCS2)cc1 (stereo not drawn) | inactive | -2.75
35 | CCOc1ccccc1N(CC(=O)NCC1CCCO1)C(=O)CCC(=O)Nc1cc(C)on1 (stereo not drawn) | inactive | 6.09
36 | CCOC(=O)[C@H]1[C@H]2COc3cc(OC)ccc3[C@@H]2N2C(=O)c3cc(OC)ccc3NC(=O)[C@@]12C | inactive | -12.2
37 | CCN(C(=O)c1cc2c(=O)n3cccc(C)c3nc2n1CCCOC)C1CCCCC1 | 23.1 µM (active) | 8.25
38 | N#CC1(NC(=O)COc2cc(F)ccc2[N+](=O)[O-])CCCCC1 | 11.6 µM (active) | -12.3
39 | C=CCN1c2ccccc2[C@]23C[C@@H](C(=O)OC)N=C2NC(C(=O)OC)=C(C(=O)OC)[C@H]13 | inactive | 33.7
40 | CCOc1ccc(CN2CCC(=O)NC2=O)cc1 | inactive | -4.82
41 | Cc1nn(CC#N)c(=O)n1-c1ccccc1 | inactive | 5.19
42 | O=C1Nc2cc(C(=O)NCCCN3CCCC3)ccc2S/C1=C\c1ccccc1 | inactive | -4.94
43 | CNc1cccc2c1C(=O)c1ccccc1C2=O | 11.6 µM (active) | -6.63
44 | Cc1ccc(CS(=O)(=O)CCC(=O)NCc2ccc(F)cc2)cc1 | inactive | 22.6
45 | Cc1cc(C(F)(F)F)c2c(N)c(C(=O)NC3CC3)sc2n1 | 17.8 µM (active) | -6.29
46 | O=C(NCn1cnccc1=O)c1ccccc1 | 20.6 µM (active) | 1.39
47 | Cc1cc(C(=O)CCC(=O)Nc2ncccc2O)c(C)s1 | inactive | 23.7
48 | CCOCCCNC(=O)CN1C(=O)c2cccc3cccc1c23 | inactive | -5.29

Row | SMILES | Potency | cell number change [%]
49 | Cc1cccc(N2CCN(C(=O)CCCCCn3c(=S)[nH]c4ccc(N5CCOCC5)cc4c3=O)CC2)c1C | 20.6 µM (active) | 1.42
50 | COc1ccc(-c2[nH]ncc2/C=N/NC(=O)c2ccc(Br)cc2)c(OC)c1 | inactive | 3.28
51 | CCc1noc(C)c1C(=O)Nc1cccc2ncccc12 | 2.31 µM (active) | -8.65
52 | CN(C(=O)CCCN1CCCC1=O)C1CCCN(Cc2ccccc2F)C1 (stereo not drawn) | inactive | 6.08
53 | O=C(c1ccccc1C(=O)N1CCN(c2ccc(F)cc2)CC1)N1CCN(c2ccc(F)cc2)CC1 | 2.59 µM (active) | -27
54 | COc1ccc(NC(=O)c2cccc(N3C(=O)C4C5C=CC(C5)C4C3=O)c2)c(OC)c1 (stereo not drawn) | inactive | -15.9
55 | COc1ccc(OC)c(CNC(=O)C2CCC(=O)N(CCCN3CCCC3=O)C2)c1 (stereo not drawn) | inactive | 15.9
56 | COc1cccc(C2/C(=C(/O)c3ccc4c(c3)CC(C)O4)C(=O)C(=O)N2CC2CCCO2)c1 (stereo not drawn) | inactive | 14.4
57 | O=C(CC1Sc2ccccc2NC1=O)Nc1cccc(-c2nnc3n2CCCCC3)c1 (stereo not drawn) | inactive | 4.38
58 | Cc1oc(-c2ccccc2F)nc1CN1CCC(C(=O)NCc2cccnc2)CC1 | inactive | 15.7
59 | O=Cc1ccccc1OS(=O)(=O)c1ccccc1 | inactive | -9.79
60 | O=C(COC(=O)c1ccccc1)NC1CCCC1 | inactive | -13.7
61 | CC(C)C(NC(=O)COc1ccccc1)C(=O)O (stereo not drawn) | 32.6 µM (active) | -18.5
62 | CC1(C)Cc2c(sc3ncnc(NN)c23)CO1 | inactive | 28.8
63 | CCCCn1c(N)c(N(CC(C)C)C(=O)c2cnccn2)c(=O)[nH]c1=O | inactive | -16.5
64 | O=C1ON=C(c2ccccc2)/C1=C/c1ccccc1 | inactive | -8.78
65 | COc1ccc(OC)c(NC(=O)CN2C(=O)C(=O)N(Cc3ccccc3)C2=O)c1 | 2.31 µM (active) | -12.4
66 | COc1ccc(Cc2nc3ccc(C(=O)NC(C)c4cn(C)nc4C)cc3o2)cc1 (stereo not drawn) | inactive | -22.9
67 | O=C(O)CCCC(=O)Nc1ccccc1C(=O)N1CCCC1 | 4.61 µM (active) | 0.517
68 | CCc1cc(Br)ccc1NC(=S)NCCc1ccccc1 | inactive | -12.4
69 | CC(C)(CNS(=O)(=O)c1ccc(F)cc1)CNS(=O)(=O)c1ccc(F)cc1 | inactive | 6.92
70 | CC(C)C(NC(=O)OCc1ccccc1)C(=O)NCc1ccc(C(=O)O)cc1 (stereo not drawn) | inactive | 18
71 | Cc1ccc2c(CN3CCOCC3)cc(=O)oc2c1 | inactive | 3.55
72 | CS(=O)(=O)N(CC(=O)NCC1CCCO1)c1ccc(F)c(Cl)c1 (stereo not drawn) | 14.6 µM (active) | -13

Row | SMILES | Potency | cell number change [%]
73 | CNC(=O)/C(C#N)=C/c1c(N2CCCCCC2)nc2ccccn2c1=O | inactive | 0.926
74 | COc1ccc(C(=O)Nc2cc(OC)nc(OC)n2)cc1 | inactive | -3.14
75 | C/C(=N\NC(=O)CCc1ccc(S(=O)(=O)N2CCOCC2)cc1)c1ccc(OC(F)F)cc1 | 11.6 µM (active) | -28.6
76 | COc1ccc(OCCCn2ccnc2)cc1 | inactive | -3.82
77 | COc1ccc(CC(=O)NC2CC2)cc1OC | inactive | 20.4
78 | Cc1cc(C)c(OCC(=O)Nc2ccc3c(c2)OCO3)cc1C | inactive | –
79 | O=C1Nc2c(c(=O)[nH]c(=O)n2-c2ccccc2)C(C(F)(F)F)(C(F)(F)F)N1 | 25.9 µM (active) | -18.7
80 | O=C(CN1CCc2ccccc21)NC(=O)NCc1ccccc1 | inactive | –
81 | Cc1nc2cc(C(=O)OCC(=O)Nc3cccc(Cl)c3)ccc2n1-c1ccccc1 | inactive | 16.2
82 | COc1ccc(C(=O)Nc2ccc3[nH]c(-c4cccc(OC)c4)cc(=O)c3c2)cc1 | inactive | 4.73
83 | O=C(Nc1ccc(F)cc1)c1cc(Cl)sc1Cl | inactive | -1.56
84 | COc1ccccc1-c1ccc(SCC(=O)NCc2ccc3c(c2)OCO3)nn1 | inactive | –
85 | O=C(O)C1CC=CCC1C(=O)Nc1cccc(F)c1 (stereo not drawn) | inactive | –
86 | COc1ccc2nc(N3C(=O)/C(=C/c4ccc(Cl)cc4)NC3=S)sc2c1 | inactive | 28.8
87 | CCc1ccc(C(=O)NNC(=O)c2ccc(OCC(=O)N3CCOCC3)c(OC)c2)cc1 | inactive | -13.6
88 | COCCNC(=O)c1ccc2c(c1)S(=O)(=O)c1cc(Cl)ccc1C2=O | 5.8 µM (active) | 9.21
89 | COc1ccc(-c2csc3ncnc(N4CCN(S(=O)(=O)c5ccccc5C#N)CC4)c23)cc1 | 7.31 µM (active) | -21.2
90 | CCOC(=O)CN(C(=O)CSc1nnc(CNc2ccc(C)cc2C)n1CC)c1ccccc1 | inactive | -14.6
91 | COC(=O)CCn1[nH]c(=O)c2ccccc2c1=O | inactive | -3.6
92 | Cc1ccc2c(c1)N(C(=O)CSc1nncn1C)C(C)(C)c1ssc(=S)c1-2 | inactive | -13.4
93 | COc1ccc(Cc2c(Cl)ncnc2Cl)cc1 | 18.4 µM (active) | -13.7
